Test results taken from PubChem BioAssay AID1159580 (chemical genetic matrix, 2015).
Values joined by “and” are separate entries in the source; they are usually repeats but may differ in a detail not shown here. Equal values may be shown once. Out of some 5,500 compounds screened, about 2,000 (36%) were called active. Not shown: some 18% with an inconclusive outcome. Cut-off read from the data, not from the text of the source: active = normalized growth mostly below about 0.91 (no sharp cut-off); inconclusive = no clear call, values can overlap the other calls; inactive = mostly above about 0.92. The list shows a part of the results. The source holds several records for some structures; these can differ, active in one and inactive in another.

Assay: chemical genetic growth profiling, strain panel (AID 1159580);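 note: tested at 20 µM; growth read once vehicle control cultures reached saturation at 30 °C; 1 = growth at the plate median or of vehicle wells; lower values mean less growth of the strain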
Conditions: S. cerevisiae deletion strains, growth OD
[1] = locus YAL040C, strain CLN3, stronger effect = lower value
[2] = locus YCL061C, strain MRC1 (second series), stronger effect = lower value
[3] = locus YDR150W, strain NUM1, stronger effect = lower value
[4] = locus YDR363W, strain ESC2, stronger effect = lower value
[5] = locus YER002W, strain NOP16, stronger effect = lower value
[6] = locus YGR078C, strain PAC10, stronger effect = lower value
[7] = locus YNL153C, strain GIM3, stronger effect = lower value
[8] = locus YNL197C, strain WHI3, stronger effect = lower value
[9] = locus YNL224C, strain SQS1, stronger effect = lower value
[10] = locus YNL322C, strain KRE1, stronger effect = lower value
[11] = locus YOR083W, strain WHI5 (second series), stronger effect = lower value

Measured: normalized growth

CCCOC(=O)c1c(-c2ccccc2)nc(CC)c(C(=O)SCC)c1CCC
inactive: [1] 1.04 | [2] 1 | [3] 1.01 | [4] 0.982 | [5] 1.01 | [6] 0.974 | locus YNL128W, strain TEP1, stronger effect = lower value 1.09 | [7] 1.02 | [8] 1.02 | [9] 1.04 | [10] 0.993 | [11] 1.09

O=C(O)CCc1nc(-c2ccccc2)c(-c2ccccc2)o1
1 (inactive) and 0.926 (active): [10]
inactive: locus YAL013W, strain DEP1, stronger effect = lower value 0.974 | locus YAL021C, strain ccr4, stronger effect = lower value 0.966 | locus YAL026C, strain drs2, stronger effect = lower value 0.929 | locus YAL030W, strain snc1, stronger effect = lower value 0.958 | [1] 0.978 | locus YBL061C, strain skt5, stronger effect = lower value 0.965 | locus YBR009C, strain hhf1, stronger effect = lower value 0.964 | locus YBR023C, strain chs3, stronger effect = lower value 0.979 | locus YBR171W, strain sec66, stronger effect = lower value 0.949 | locus YBR231C, strain swc5, stronger effect = lower value 0.96 | locus YBR279W, strain paf1, stronger effect = lower value 0.975 | locus YCL011C, strain gbp2, stronger effect = lower value 0.943 | locus YCL016C, strain dcc1, stronger effect = lower value 0.954 | [2] 0.996 | locus YCL069W, strain vba3, stronger effect = lower value 0.965 | locus YCR088W, strain abp1, stronger effect = lower value 0.962 | locus YDL005C, strain med2, stronger effect = lower value 0.959 | locus YDL040C, strain nat1, stronger effect = lower value 0.955 | locus YDL101C, strain DUN1, stronger effect = lower value 0.995 | locus YDR001C, strain nth1, stronger effect = lower value 0.925 | locus YDR069C, strain doa4, stronger effect = lower value 0.954 | locus YDR137W, strain rgp1, stronger effect = lower value 0.925 | [3] 1 and 1.04 | locus YDR159W, strain sac3, stronger effect = lower value 0.916 | locus YDR195W, strain ref2 0.969 | locus YDR297W, strain sur2, stronger effect = lower value 0.955 | locus YDR334W, strain swr1, stronger effect = lower value 0.948 | locus YDR335W, strain msn5, stronger effect = lower value 0.965 | [4] 0.979 | locus YDR392W, strain spt3, stronger effect = lower value 0.831 | locus YEL003W, strain gim4, stronger effect = lower value 0.943 | locus YEL037C, strain rad23, stronger effect = lower value 0.968 | locus YEL061C, strain CIN8 (second series), stronger effect = lower value 0.941 | locus YEL061C, strain CIN8, stronger effect = lower value 1 | [5] 0.998 | locus YER015W, strain faa2, stronger effect = lower value 0.974 | locus YER016W, strain bim1, stronger effect = lower value 0.961 | locus YER111C, strain swi4, stronger effect = lower value 0.958 | locus YER155C, strain BEM2 (second series), stronger effect = lower value 0.958 | locus YFR010W, strain ubp6, stronger effect = lower value 0.958 | locus YGL167C, strain pmr1, stronger effect = lower value 0.961 | locus YGL173C, strain kem1, stronger effect = lower value 0.958 | locus YGL227W, strain vid30, stronger effect = lower value 0.957 | locus YGL240W, strain doc1, stronger effect = lower value 0.95 | locus YGL253W, strain hxk2, stronger effect = lower value 0.957 | locus YGR229C, strain SMI1, stronger effect = lower value 0.976 | locus YHR013C, strain ard1, stronger effect = lower value 0.938 | locus YHR027C, strain rpn1, stronger effect = lower value 0.971 | locus YHR030C, strain SLT2, stronger effect = lower value 0.935 and 1.03 | locus YHR079C, strain IRE1, stronger effect = lower value 0.967 | locus YHR087W, strain rtc3, stronger effect = lower value 0.925 | locus YHR142W, strain chs7, stronger effect = lower value 0.963 | locus YJL092W, strain hpr5, stronger effect = lower value 0.949 | locus YJL095W, strain BCK1 (second series), stronger effect = lower value 0.959 | locus YJL095W, strain BCK1, stronger effect = lower value 0.901 | locus YJL115W, strain asf1, stronger effect = lower value 0.956 | locus YJL129C, strain trk1, stronger effect = lower value 0.926 | locus YJL154C, strain vps35, stronger effect = lower value 0.966 | locus YJL164C, strain tpk1, stronger effect = lower value 0.954 | locus YJL166W, strain qcr8, stronger effect = lower value 0.976 | locus YJR043C, strain POL32, stronger effect = lower value 0.959 | locus YJR066W, strain TOR1, stronger effect = lower value 0.884 | locus YKL160W, strain elf1, stronger effect = lower value 0.982 | locus YKL190W, strain CNB1, stronger effect = lower value 0.983 | locus YKR026C, strain gcn3, stronger effect = lower value 0.958 | locus YKR091W, strain srl3, stronger effect = lower value 0.957 | locus YLL001W, strain dnm1, stronger effect = lower value 0.973 | locus YLL026W, stronger effect = lower value 0.965 | locus YLL041C, strain sdh2, stronger effect = lower value 0.961 | locus YLR027C, strain aat2, stronger effect = lower value 0.966 | locus YLR039C, strain RIC1, stronger effect = lower value 0.994 | locus YLR085C, strain ARP6, stronger effect = lower value 0.92 | locus YLR221C, strain rsa3, stronger effect = lower value 0.935 | locus YLR258W, strain gsy2, stronger effect = lower value 0.955 | locus YLR262C, strain YPT6 (second series), stronger effect = lower value 0.951 | locus YLR262C, strain YPT6, stronger effect = lower value 1.02 | locus YLR320W, strain mms22, stronger effect = lower value 0.933 | locus YLR342W, strain FKS1, stronger effect = lower value 0.97 | locus YLR357W, strain rsc2, stronger effect = lower value 0.985 | locus YLR370C, strain arc18, stronger effect = lower value 0.961 | locus YLR384C, strain iki3, stronger effect = lower value 0.98 | locus YML094W, strain GIM5, stronger effect = lower value 1.02 | locus YML120C, strain ndi1, stronger effect = lower value 0.952 | locus YMR058W, strain fet3, stronger effect = lower value 0.956 | locus YMR125W, strain sto1, stronger effect = lower value 0.938 | locus YMR129W, stronger effect = lower value 0.943 | locus YMR205C, strain PFK2, stronger effect = lower value 0.954 | locus YMR231W, strain pep5, stronger effect = lower value 0.967 | locus YMR307W, strain GAS1, stronger effect = lower value 1 and 0.949 | locus YNL071W, strain lat1, stronger effect = lower value 0.935 | [7] 0.964 | locus YNL175C, strain NOP13, stronger effect = lower value 0.986 | locus YNL183C, strain NPR1, stronger effect = lower value 0.868 | [8] 0.987 | locus YNL209W, strain ssb2, stronger effect = lower value 0.972 | [9] 0.977 | locus YNL248C, strain rpa49, stronger effect = lower value 0.974 | locus YNL298W, strain CLA4 (second series), stronger effect = lower value 1 | locus YNL322C, strain KRE1 (second series), stronger effect = lower value 0.949 | locus YNR030W, strain Alg12, stronger effect = lower value 1 | locus YNR049C, strain mso1, stronger effect = lower value 0.941 | locus YOR001W, strain rrp6, stronger effect = lower value 1 | locus YOR070C, strain gyp1, stronger effect = lower value 0.963 | locus YOR080W, strain dia2, stronger effect = lower value 0.957 | [11] 1 | locus YOR083W, strain WHI5, stronger effect = lower value 0.982 | locus YOR106W, strain vam3, stronger effect = lower value 0.973 | locus YOR231W, strain MKK1, stronger effect = lower value 0.942 | locus YOR265W, strain rbl2, stronger effect = lower value 0.97 | locus YOR270C, strain vph1, stronger effect = lower value 0.952 | locus YOR290C, strain snf2, stronger effect = lower value 0.93 | locus YPL051W, strain arl3, stronger effect = lower value 0.98 | locus YPL055C, strain LGE1, stronger effect = lower value 0.996 | locus YPL078C, strain atp4, stronger effect = lower value 0.972 | locus YPL106C, strain sse1, stronger effect = lower value 0.869 | locus YPL240C, strain hsp82, stronger effect = lower value 0.963 | locus YPL241C, strain CIN2, stronger effect = lower value 1 and 0.984 | locus YPL256C, strain CLN2, stronger effect = lower value 0.96 | locus YPR135W, strain CTF4, stronger effect = lower value 1.08
active: locus YBR229C, strain ROT2, stronger effect = lower value 0.929 | locus YCL061C, strain MRC1, stronger effect = lower value 0.92 | [6] 0.909 | locus YJR075W, strain HOC1, stronger effect = lower value 0.888 | locus YLR058C, strain SHM2 (second series), stronger effect = lower value 0.929 | locus YLR113W, strain HOG1, stronger effect = lower value 0.787 | locus YMR219W, strain ESC1, stronger effect = lower value 0.944 | locus YMR263W, strain SAP30, stronger effect = lower value 0.9
